# Records with an inconclusive call do not appear. A number with no mark means an inactive call. Active and inactive are the calls of the source. Calls come from the whole dose curve; as a rule, active = well fitted inhibition curve with a large enough effect; inconclusive = small, poorly fitted or top-dose-only effect; inactive = no such curve, though single readings can be large or run the other way. Non-standard residues stand in square brackets, D forms with d. Residues, ends and D or L forms follow the SMILES beside them.
# Experiment: BET inhibitor-based combinations targeting novel dependencies in MECOM-rearranged (r) AML: MV-4-11 cell line (AID 2202233); note: nearly all actives have a fitted effect of over 45% in size;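 for viability, % of control: plate controls were DMSO for no effect and blank wells for full effect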
# Settings: MV-4-11 AML viability, CellTiter-Glo luminescence, 48 h; series mostly up to 46 µM; viability, % of control: at the top concentration
# In short: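 Cells were plated at 500 per well and exposed to each drug across an 11-point dose range for 48 hr at standard incubator conditions. Viability was read by CellTiter-Glo luminescence, and activity was expressed as AUC and per-cell-line Z-transformed AUC.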
# Potency is the fitted concentration of half-maximal effect.
Structure (SMILES),Potency,"viability, % of control"
COC1CCC(N2C(=O)CNc3ncc(-c4ccc(C(C)(C)O)nc4)nc32)CC1 (stereo not drawn),3720 nM (active),–
N[C@@H]1CN(c2c(F)cc3c(=O)c(C(=O)O)cn([C@@H]4C[C@@H]4F)c3c2Cl)CC12CC2,–,103%
C[C@H]1O[C@H](O[C@H]2[C@H](O)[C@@H](O)[C@@H](O[C@H]3[C@H](O)[C@@H](O)C(O)O[C@@H]3CO)O[C@@H]2CO)[C@H](O)[C@@H](O)[C@@H]1N[C@H]1C=C(CO)[C@@H](O)[C@H](O)[C@H]1O (stereo partly drawn),–,97.8%
CC(C)C[C@@H]1NC(=O)[C@@H](C(C)C)NC(=O)[C@@H]2CCCN2C(=O)[C@@H](CC(=O)O)NC(=O)[C@@H](Cc2c[nH]c3ccccc23)NC1=O (cyclo(L[dW][dD]P[dV])),–,126%
Cc1cnc(NC(=O)c2cc(Oc3cnc(C(=O)N(C)C)nc3)c3cc(C)oc3c2)cn1,–,121%
CC(C)(CO)n1cc(C(=O)c2cncc(NC(=O)Cc3ccc(Cl)cn3)c2)c2cnc(N)nc21,7420 nM (active),–
CN1CCC(c2c(O)cc(O)c3c(=O)cc(-c4ccccc4Cl)oc23)C1CO (stereo not drawn),934 nM (active),–
CN[C@@H]1[C@@H](O)[C@@H](O[C@@H]2[C@@H](O)[C@H](O[C@H]3O[C@H](CN)[C@@H](O)[C@H](O)[C@H]3O)[C@@H](N)C[C@H]2NC(=O)C(O)CN)OC[C@]1(C)O (stereo partly drawn),–,159%
CCCCCCCOc1ccc(CCC(N)(CO)CO)cc1C(F)(F)F,14800 nM (active),–
O=C(O)CNC(=O)c1nc(Cl)c2ccccc2c1O,–,131%
CCOc1ccc(-n2c([C@@H](C)N(Cc3cccnc3)C(=O)Cc3ccc(F)c(C(F)(F)F)c3)nc3ncccc3c2=O)cc1,18600 nM (active),–
COc1cccc2c1C(=O)c1c(O)c3c(c(O)c1C2=O)C[C@@](O)(/C(CO)=N/NC(=O)CCCCCN1C(=O)C=CC1=O)C[C@@H]3O[C@H]1C[C@H](N)[C@H](O)[C@H](C)O1,186 nM (active),–
Cc1ccc(-n2[nH]c(C)c(N=Nc3cccc(-c4cccc(C(=O)O)c4)c3O)c2=O)cc1C,–,98%
C[C@]12CC[C@H](O)CC1=CC[C@@H]1[C@@H]2CC[C@]2(C)C(c3cccnc3)=CC[C@@H]12,–,114% [at 15.6 µM]
CCCNC(=O)c1cn2ncnc(Nc3cc(C(=O)NC4CC4)ccc3C)c2c1C,–,107%
CCOCOC[C@H](C[C@H](C)C(=O)NO)NC(=O)c1ccc(Oc2ccccc2)cc1,–,94.2%
COc1cc(/C=C/C(=O)CC(=O)/C=C/c2ccc(O)c(OC)c2)ccc1O,3320 nM (active),–

Structure (SMILES),Potency,"viability, % of control"
COc1ccc(N2C(=O)N(c3c(C)cccc3Cl)Cc3cnc(Nc4ccc(C5CCN(C)CC5)cc4OC)nc32)nc1,2950 nM (active),–
COc1cc(Nc2cnc(C#N)c(O[C@H](C)CN(C)C)n2)ncc1-c1cnn(C)c1,742 nM (active),–
CNC1CCCN(c2c(F)cc3c(=O)c(C(=O)O)cn(C4CC4)c3c2OC)C1 (stereo not drawn),–,99.7%
CN(C)C(=O)COC(=O)Cc1ccc(OC(=O)c2ccc(N=C(N)N)cc2)cc1,–,120%
OC1CCC([C@H](O)C[C@H]2c3c(F)cccc3-c3cncn32)CC1 (stereo partly drawn),–,109%
COc1nnc2ccc(N3CCC(c4ccc(OCCN5CCN(C)C(=O)[C@H]5C)cc4)CC3)nn12,59 nM (active),–
CC[C@@]1(O)C(=O)OCc2c1cc1n(c2=O)Cc2c-1nc1ccccc1c2CCNC(C)C,4.2 nM (active),–
C/C(=N\NC(=S)N1CCC1)c1ccccn1,37.2 nM (active),–
O=C(O)CCNc1cc(N2CCc3ccccc3CC2)nc(-c2cccnc2)n1,–,131%
C[C@@H](OC[C@@]1(c2ccccc2)CC[C@]2(CCC(=O)N2)CN1)c1cc(C(F)(F)F)cc(C(F)(F)F)c1,20900 nM (active),–
CNCCCOc1cc(F)c(-c2c(Cl)nc3ncnn3c2N[C@@H](C)C(F)(F)F)c(F)c1,93.4 nM (active),–
CC(=O)c1cc2c(o1)C(=O)c1ccccc1C2=O,833 nM (active),–
COc1cc(N2CCN(C)CC2)ccc1Nc1ncc2c(n1)N(C)c1ccccc1C(=O)N2C,1320 nM (active),–
CC(C)(C)NC(=O)c1cncn1C1CCN(c2ccc(-c3nnc(C(F)(F)F)o3)cn2)CC1,5250 nM (active),–
O=[N+]([O-])c1ccc(O)c2ncccc12,13200 nM (active),–
COc1cc([C@@H]2c3cc4c(cc3[C@@H](O[C@@H]3O[C@@H]5CO[C@@H](c6cccs6)O[C@H]5[C@H](O)[C@H]3O)[C@H]3COC(=O)[C@H]23)OCO4)cc(OC)c1O,46.8 nM (active),–

# From PubChem BioAssay (NCATS)
